Laboratory results published in PubChem BioAssay (NCI).
The panel holds about 83,000 compounds, 20% with a hit somewhere; the sample as a whole holds those more often.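 Growth was measured after 48 h exposure to one concentration of compound in 96-well plates. Values under 10 count as active.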 The source made the active and inactive calls.

Columns and labels:
Experiment in all cases: NCI-60 one-dose screen, 48 h (100 = growth as untreated, 0 = no growth, -100 = all killed)
[1] = system: SR leukemia; settings: 10 µM
[2] = system: RPMI-8226 leukemia; settings: 10 µM
[3] = system: OVCAR-8 ovarian; settings: 10 µM
[4] = system: OVCAR-5 ovarian; settings: 10 µM
[5] = system: OVCAR-4 ovarian; settings: 10 µM
[6] = system: SK-OV-3 ovarian; settings: 10 µM
[7] = system: IGROV1 ovarian; settings: 10 µM
[8] = system: OVCAR-3 ovarian; settings: 10 µM
[9] = system: HS 578T breast; settings: 10 µM
[10] = system: NCI/ADR-RES ovarian; settings: 10 µM
[11] = system: T-47D breast; settings: 10 µM
[12] = system: BT-549 breast; settings: 10 µM
[13] = system: MDA-MB-435 melanoma; settings: 10 µM
[14] = system: SW-620 colon; settings: 10 µM
[15] = system: MCF7 breast; settings: 10 µM unless noted
[16] = system: HCT-116 colon; settings: 10 µM
[17] = system: HCC-2998 colon; settings: 10 µM
[18] = system: KM12 colon; settings: 10 µM

Measured: growth

O=c1cc(-c2ccccc2)[nH]c2c1CCCC2
active: [10] -40.8% | [13] -12.9%
inactive: [1] 30.5% | [2] 21.3% | [3] 39.7% | [4] 39.3% | [5] 49.8% | [6] 25.8% | [7] 44.3% | [8] 15.9% | [9] 16.3% | [11] 22.8% | [12] 53.7% | [14] 24.2% | [15] 17.2% | [16] 27.9% | [17] 40% | [18] 26.3%

Cc1ccccc1N=C(c1ccccc1)C1C(=O)c2ccccc2C1=O
inactive: [1] 27% | [2] 59.9% | [3] 97.4% | [4] 103% | [5] 101% | [6] 61.8% | [7] 55.3% | [8] 71.9% | [9] 83% | [10] 80.2% | [11] 40.4% | [12] 42.6% | [13] 27% | [14] 84.3% | [15] 55.2% | [16] 46.4% | [17] 104%

CCCC1(c2ccccc2)NC(=O)NC1=O (stereo unspecified)
inactive: [1] 126% | [2] 101% | [3] 111% | [4] 103% | [5] 104% | [6] 99.7% | [7] 128% | [8] 108% | [9] 113% | [10] 109% | [11] 106% | [12] 106% | [13] 113% | [14] 111% | [15] 98.6% | [16] 99.3% | [17] 100% | [18] 110%

CC(=O)N(C)c1ccc([N+](=O)[O-])cc1
inactive: [1] 105% | [2] 120% | [3] 99.6% | [4] 91.8% | [5] 119% | [6] 106% | [7] 117% | [8] 118% | [9] 120% | [10] 106% | [11] 94.7% | [12] 97.4% | [13] 113% | [14] 107% | [15] 95.6% | [16] 102% | [17] 94.8% | [18] 114%

CCCCC(CC)COC(C)=O (stereo unspecified)
inactive: [1] 103% | [2] 110% | [3] 102% | [4] 103% | [5] 100% | [6] 101% | [7] 112% | [8] 105% | [9] 106% | [10] 99.2% | [11] 97.2% | [12] 107% | [13] 105% | [14] 104% | [15] 96% | [16] 108% | [17] 105% | [18] 101%

O=S(=O)(O)CC(O)CN1CCN(CCO)CC1 (stereo unspecified)
inactive: [1] 92.4% | [2] 96.3% | [3] 98.8% | [4] 117% | [5] 114% | [6] 95.3% | [7] 124% | [8] 108% | [9] 104% | [10] 99.7% | [11] 108% | [12] 99.3% | [13] 113% | [14] 105% | [15] 96% | [16] 101% | [17] 89.4% | [18] 107%

CC1Cc2ccccc2O1 (stereo unspecified)
inactive: [1] 100% | [2] 109% | [3] 112% | [4] 110% | [5] 119% | [6] 112% | [7] 111% | [8] 118% | [9] 111% | [10] 110% | [11] 104% | [12] 134% | [13] 124% | [14] 111% | [15] 99.6% | [16] 112% | [17] 86.4% | [18] 107%

CCOC(=O)Nc1cc2c(c(N)n1)N=C(c1ccccc1)CO2
inactive: [2] 29.3% | [3] 14.5% | [4] 57.4% | [5] 49.4% | [6] 22.8% | [7] 25.2% | [9] 50.1% | [10] 13.4% | [11] 72.3% | [12] 49.7% | [14] 26.2% | [15] 20.4% | [17] 23.5%
active: [1] 6.89% | [8] -28.2% | [13] 4.31% | [16] 6.32% | [18] 5.46%

Cc1cc(C)cc(NCCC#N)c1
inactive: [1] 107% | [2] 106% | [3] 126% | [4] 112% | [5] 102% | [6] 106% | [7] 110% | [8] 105% | [9] 134% | [10] 110% | [11] 107% | [12] 123% | [13] 111% | [14] 102% | [15] 101% | [16] 106% | [17] 109% | [18] 107%
